Laboratory results from PubChem BioAssay (NCATS).
“And” between values parts separate entries of the source, which are not always exact repeats. Identical values can stand only once. The source made the active and inactive calls. A call without a number means that no potency is given here. Unless noted, calls follow the shape of the full dose curve.

How the values were obtained:
[1] = molecular target: Estrogen receptor (Homo sapiens) (UniProt P03372); assay: qHTS assay for small molecule antagonists of estrogen receptor alpha signaling (AID 588513; active = well fitted curve in the direction sought with a large enough effect in the signal ratio, with a control signal flat, not every such curve was filed as active; inconclusive = small, poorly fitted or top-dose-only effect, or effect the other way, or a change in a side signal; inactive = no such curve, though single readings can be large or run the other way; the % refers to the signal ratio; also: potency is read from the fitted curve at half-maximal effect)
Summary of the method: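 ER-alpha-UAS-bla GripTite HEK 293 cells in medium with 2% charcoal/dextran-treated FBS were preincubated 4 h at 37 C, dosed with compound (1:2 titration), stimulated with 0.5nM 17-beta-estradiol for 18 h, then read by CCF4 beta-lactamase fluorescence.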

[2] = molecular target: Estrogen receptor (Homo sapiens) (UniProt P03372); assay: qHTS assay for small molecule agonists of estrogen receptor alpha signaling (AID 588514); also: nearly all actives have a fitted effect of over 70% in size; also: potency is read from the fitted curve at half-maximal effect
Summary of the method: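 ER-alpha-UAS-bla GripTite HEK293 cells, 5000/well in 2% charcoal/dextran-stripped FBS medium, treated with compound titrations 18 h at 37 C. CCF4 beta-lactamase read by fluorescence after 2 h RT; normalised to 20 nM 17-beta-estradiol (100%) and DMSO (0%), Hill fit for EC50 and efficacy.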

[3] = molecular target: Androgen receptor (Homo sapiens) (UniProt P10275); assay: qHTS assay for small molecule agonists of androgen receptor signaling (AID 588515; active = well fitted curve in the direction sought with a large enough effect in the signal ratio, with a control signal flat; inconclusive = small, poorly fitted or top-dose-only effect, or effect the other way, or a change in a side signal; inactive = no such curve, though single readings can be large or run the other way; the % refers to the signal ratio; also: potency is read from the fitted curve at half-maximal effect); settings: AR-UAS-bla HEK293, beta-lactamase ratio, agonist 16 h; activation: stronger effect = higher value
Summary of the method: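 EC50 and efficacy came from Hill fits of titrations (up to 92 uM) normalized to 30 nM R1881 as 100% and DMSO as 0%. Compound exposure was 16 h at 37 C on AR-UAS-bla HEK293 cells, with a 405/460/530 nm CCF4 fluorescence read.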

[4] = molecular target: Androgen receptor (Homo sapiens) (UniProt P10275); assay: qHTS assay for small molecule antagonists of androgen receptor signaling (AID 588516; active = well fitted curve in the direction sought with a large enough effect in the signal ratio, with a control signal flat, not every such curve was filed as active; inconclusive = small, poorly fitted or top-dose-only effect, or effect the other way, or a change in a side signal; inactive = no such curve, though single readings can be large or run the other way; the % refers to the signal ratio)
Summary of the method: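 AR-UAS-bla-GripTite HEK 293 cells (2000/well, 5 h at 37 C) received compound titrations, then R1881 at 10 nM final; after 16 h at 37 C, CCF4 dye 2 h RT, beta-lactamase fluorescence read; IC50 from Hill fits.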

[5] = molecular target: Bile acid receptor (Homo sapiens) (UniProt Q96RI1); assay: qHTS assay for small molecule antagonists of farnesoid X receptor signaling (AID 588526); also: potency is read from the fitted curve at half-maximal effect
Summary of the method: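 Antagonist mode: titrated compounds tested against chenodeoxycholic acid stimulation (normalized to 50 uM CDCA and DMSO) in GeneBLAzer HEK293T cells for 16 h. Beta-lactamase read by CCF4 fluorescence; IC50 from Hill fits.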

[6] = molecular target: Bile acid receptor (Homo sapiens) (UniProt Q96RI1); assay: qHTS assay for small molecule agonists of farnesoid X receptor signaling (AID 588527); settings: HEK293T FXR-UAS-bla, beta-lactamase ratio, 16 h; stronger effect = higher value; also: series mostly up to about 77 µM
Summary of the method: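 FXR-UAS-bla HEK293T cells (10% dialyzed FBS) preincubated 5-7 h at 37 C, then compounds at up to 92 uM for 16 h at 37 C. CCF4 beta-lactamase read-out after 2 h RT. Normalized to chenodeoxycholic acid (100 uM) and DMSO; Hill fit gave EC50 and efficacy.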

[7] = molecular target: Glucocorticoid receptor (Homo sapiens) (UniProt P04150); assay: qHTS assay for small molecule agonists of glucocorticoid receptor signaling (AID 588532; active = well fitted curve in the direction sought with a large enough effect in the signal ratio, with a control signal flat; inconclusive = small, poorly fitted or top-dose-only effect, or a change in a side signal; inactive = no such curve, though single readings can be large or run the other way; the % refers to the signal ratio); settings: HeLa MMTV-bla, beta-lactamase ratio, agonist, 18 h; stronger effect = higher value; percent of dexamethasone control, DMSO zero
Summary of the method: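 MMTV-bla HeLa beta-lactamase reporter cells in 1% charcoal/dextran FBS medium, compounds up to 92 uM for 18 h at 37 C, CCF4 readout; normalized to 0.1 uM dexamethasone (100%), EC50 and efficacy from Hill fits.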

[8] = molecular target: Peroxisome proliferator-activated receptor gamma (Homo sapiens) (UniProt P37231); assay: qHTS assay for small molecule agonists of peroxisome proliferator-activated receptor gamma signaling (AID 588536; active = well fitted curve in the direction sought with a large enough effect in the signal ratio, with a control signal flat, not every such curve was filed as active; inconclusive = small, poorly fitted or top-dose-only effect, or effect the other way, or a change in a side signal; inactive = no such curve, though single readings can be large or run the other way; the % refers to the signal ratio)
Summary of the method: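 GeneBLAzer PPAR-gamma-UAS-bla HEK293 cells in 1% charcoal/dextran-treated FBS medium were treated 16 h at 37 C with compounds. Beta-lactamase activity was read by CCF4 ratio (460/530 nm). Response was normalized to 2 uM rosiglitazone (100%) and DMSO, then Hill-fitted for EC50 and efficacy.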

[9] = molecular target: Peroxisome proliferator-activated receptor gamma (Homo sapiens) (UniProt P37231); assay: qHTS assay for small molecule antagonists of peroxisome proliferator-activated receptor gamma signaling (AID 588537; active = well fitted inhibition curve with a large enough effect in the signal ratio, with a control signal flat, not every such curve was filed as active; inconclusive = small, poorly fitted or top-dose-only effect, or effect the other way, or a change in a side signal; the % refers to the signal ratio; also: potency is read from the fitted curve at half-maximal effect)
Summary of the method: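 PPARγ-UAS-bla HEK293 cells (3000/well) in 1% charcoal/dextran-stripped FBS are treated with compound, then stimulated with 50 nM rosiglitazone for 16 h at 37 °C. Read-out is CCF4 β-lactamase fluorescence after 2 h at RT. IC50 comes from Hill fits normalised to rosiglitazone and DMSO.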

[10] = molecular target: Vitamin D3 receptor (Homo sapiens) (UniProt P11473); assay: qHTS assay for small molecule antagonists of vitamin D receptor signaling (AID 588541);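 also: receptor activated by calcitriol during compound treatment; series mostly up to about 77 µM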
Summary of the method: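 VDR-UAS-bla HEK293T cells in 2% charcoal-stripped FBS were stimulated with 1-alpha,25-dihydroxyvitamin D3 (3 nM final) plus compound for 16 h at 37 C. The beta-lactamase CCF4 readout was normalized to 50 nM agonist and DMSO, and Hill fits gave IC50.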

[11] = molecular target: Ubiquitin carboxyl-terminal hydrolase 1 (Homo sapiens) (UniProt O94782); assay: Inhibitors of USP1/UAF1: Pilot qHTS (AID 504865; active = well fitted inhibition curve with a large enough effect; inconclusive = small, poorly fitted or top-dose-only effect;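 also: rhodamine fluorescence freed from ubiquitin-rhodamine substrate followed over time; top concentration of the series differs between compounds; nearly all actives have a fitted effect of over 35% in size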)
Summary of the method: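 USP1/UAF1 complex (1nM) preincubated with compound 15 min at room temperature, then Ub-Rho substrate (150nM final) added. Fluorescence read kinetically at 480/540 nm, 6 reads every 60 seconds. Buffer: 50mM HEPES pH 7.8, 0.5mM EDTA, 0.1 mg/ml BSA, 1mM TCEP, 0.01% Tween-20.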

[12] = molecular target: Peroxisome proliferator-activated receptor delta (Homo sapiens) (UniProt Q03181); assay: qHTS assay for small molecule agonists of peroxisome proliferator-activated receptor delta signaling (AID 588534)
Summary of the method: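 Cells carrying a PPAR-delta beta-lactamase reporter were treated with compounds for 18 h at 37 °C in agonist mode. CCF4 fluorescence was read after 2 h; EC50 and efficacy from Hill fits.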

[13] = qHTS assay for small molecule antagonists of peroxisome proliferator-activated receptor delta signaling (AID 588535; active = well fitted inhibition curve with a large enough effect in the signal ratio, with a control signal flat, not every such curve was filed as active; inconclusive = small, poorly fitted or top-dose-only effect, or effect the other way, or a change in a side signal; inactive = no such curve, though single readings can be large or run the other way; the % refers to the signal ratio; also: potency is read from the fitted curve at half-maximal effect;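 as to max response: cells co-treated with a PPAR-delta agonist as stimulator during compound exposure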); settings: HEK293T PPARd-UAS-bla, beta-lactamase FRET ratio, 18 h; 460 nm channel
Summary of the method: (§1)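 Antagonist-mode beta-lactamase reporter (GeneBLAzer PPAR-delta-UAS-bla) in HEK293T cells, 2% charcoal/dextran FBS, 4000 cells/well. Compound titrations, 18 h at 37 C; CCF4 ratio read, IC50 and efficacy from Hill fits.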

[14] = molecular target: Peroxisome proliferator-activated receptor delta (Homo sapiens) (UniProt Q03181); assay: as above
Summary of the method: as §1

[15] = molecular target: Glucocorticoid receptor (Homo sapiens) (UniProt P04150); assay: qHTS assay for small molecule antagonists of glucocorticoid receptor signaling (AID 588533; active = well fitted inhibition curve with a large enough effect in the signal ratio, with a control signal flat, not every such curve was filed as active; inconclusive = small, poorly fitted or top-dose-only effect, or effect the other way, or a change in a side signal; the % refers to the signal ratio; also: potency is read from the fitted curve at half-maximal effect)
Summary of the method: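 Antagonist-mode qHTS: compound titrations added to GRE-bla HeLa cells, then dexamethasone 2 nM final; 18 h, 37 C. CCF4 FRET fluorescence normalized to dexamethasone and DMSO; IC50 from Hill fit.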

[16] = molecular target: DNA dC->dU-editing enzyme APOBEC-3G (Homo sapiens) (UniProt Q9HC16); assay: qHTS for inhibitors of Vif-A3G interactions: Validation (AID 588379; active = well fitted inhibition curve with a large enough effect; inconclusive = small, poorly fitted or top-dose-only effect)
Summary of the method: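 HeLa cells stably expressing Vif and A3G-eYFP, 700 cells/well, incubated overnight at 37 deg C, then exposed to compound overnight at 37 deg C. Inhibition of Vif-mediated degradation read as increased yellow fluorescence (Ex 488/Em 500-530) by laser-scanning cytometry.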

Sequence of DNA dC->dU-editing enzyme APOBEC-3G (Homo sapiens) (Q9HC16 whole entry, looked up): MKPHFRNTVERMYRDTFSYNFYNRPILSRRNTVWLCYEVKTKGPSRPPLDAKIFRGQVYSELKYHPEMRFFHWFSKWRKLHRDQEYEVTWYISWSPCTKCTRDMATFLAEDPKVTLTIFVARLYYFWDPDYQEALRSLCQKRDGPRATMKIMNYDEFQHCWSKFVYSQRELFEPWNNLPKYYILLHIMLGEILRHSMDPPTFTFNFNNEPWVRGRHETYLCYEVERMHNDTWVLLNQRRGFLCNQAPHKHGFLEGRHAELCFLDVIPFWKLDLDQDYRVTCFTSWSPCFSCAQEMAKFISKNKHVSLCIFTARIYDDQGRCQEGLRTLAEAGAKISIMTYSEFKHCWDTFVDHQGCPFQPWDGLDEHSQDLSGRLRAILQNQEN
Sequence of Glucocorticoid receptor (Homo sapiens) (P04150 whole entry, looked up): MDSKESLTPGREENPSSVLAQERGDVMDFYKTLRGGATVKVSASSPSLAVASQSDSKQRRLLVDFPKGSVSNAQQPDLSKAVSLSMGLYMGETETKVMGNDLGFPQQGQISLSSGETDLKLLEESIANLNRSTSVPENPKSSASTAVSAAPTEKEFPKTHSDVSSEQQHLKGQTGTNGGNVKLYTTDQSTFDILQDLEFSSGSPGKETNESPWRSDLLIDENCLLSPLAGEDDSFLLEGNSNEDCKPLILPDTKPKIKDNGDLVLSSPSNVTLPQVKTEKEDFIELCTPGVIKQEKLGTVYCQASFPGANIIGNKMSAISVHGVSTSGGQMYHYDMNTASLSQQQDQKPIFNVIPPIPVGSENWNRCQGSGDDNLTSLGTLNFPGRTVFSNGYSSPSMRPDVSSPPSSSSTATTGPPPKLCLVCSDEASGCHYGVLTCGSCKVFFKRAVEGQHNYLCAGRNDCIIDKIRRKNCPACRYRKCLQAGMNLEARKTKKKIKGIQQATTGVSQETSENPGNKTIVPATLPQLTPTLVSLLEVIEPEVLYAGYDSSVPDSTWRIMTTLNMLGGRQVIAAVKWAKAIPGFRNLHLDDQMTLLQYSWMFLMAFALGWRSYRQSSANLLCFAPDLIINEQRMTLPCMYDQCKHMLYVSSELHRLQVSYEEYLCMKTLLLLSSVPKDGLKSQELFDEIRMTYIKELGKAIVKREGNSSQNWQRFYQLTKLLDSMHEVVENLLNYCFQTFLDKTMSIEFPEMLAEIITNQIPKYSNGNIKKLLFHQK
Sequence of Estrogen receptor (Homo sapiens) (P03372 whole entry, looked up): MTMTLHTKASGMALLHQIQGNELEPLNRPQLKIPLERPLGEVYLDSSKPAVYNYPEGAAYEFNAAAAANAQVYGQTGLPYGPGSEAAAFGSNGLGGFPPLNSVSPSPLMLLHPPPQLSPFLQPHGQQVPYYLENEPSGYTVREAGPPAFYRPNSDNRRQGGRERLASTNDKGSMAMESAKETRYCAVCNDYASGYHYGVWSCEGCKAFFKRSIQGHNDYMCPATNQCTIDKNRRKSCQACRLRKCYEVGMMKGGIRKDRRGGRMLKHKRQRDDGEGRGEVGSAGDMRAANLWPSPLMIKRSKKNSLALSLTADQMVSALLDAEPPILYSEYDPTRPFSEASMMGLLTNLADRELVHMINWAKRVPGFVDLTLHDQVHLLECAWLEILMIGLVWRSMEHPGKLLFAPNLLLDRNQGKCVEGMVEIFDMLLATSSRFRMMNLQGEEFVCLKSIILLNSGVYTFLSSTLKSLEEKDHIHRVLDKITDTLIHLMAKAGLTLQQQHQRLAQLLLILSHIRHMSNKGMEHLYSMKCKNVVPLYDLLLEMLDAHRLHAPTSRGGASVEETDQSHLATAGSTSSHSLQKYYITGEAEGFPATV
Sequence of Vitamin D3 receptor (Homo sapiens) (P11473 whole entry, looked up): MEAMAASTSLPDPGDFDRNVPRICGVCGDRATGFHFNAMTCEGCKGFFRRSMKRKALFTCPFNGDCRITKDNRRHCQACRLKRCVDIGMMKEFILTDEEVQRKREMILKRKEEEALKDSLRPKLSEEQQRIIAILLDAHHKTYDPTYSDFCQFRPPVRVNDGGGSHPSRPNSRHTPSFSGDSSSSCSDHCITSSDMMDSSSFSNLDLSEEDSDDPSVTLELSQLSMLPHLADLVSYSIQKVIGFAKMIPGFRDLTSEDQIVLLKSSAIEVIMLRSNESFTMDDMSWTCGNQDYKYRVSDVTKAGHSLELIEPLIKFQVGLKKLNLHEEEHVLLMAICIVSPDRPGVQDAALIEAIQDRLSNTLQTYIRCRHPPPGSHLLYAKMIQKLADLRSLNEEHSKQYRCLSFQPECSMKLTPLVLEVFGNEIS
Sequence of Ubiquitin carboxyl-terminal hydrolase 1 (Homo sapiens) (O94782 whole entry, looked up): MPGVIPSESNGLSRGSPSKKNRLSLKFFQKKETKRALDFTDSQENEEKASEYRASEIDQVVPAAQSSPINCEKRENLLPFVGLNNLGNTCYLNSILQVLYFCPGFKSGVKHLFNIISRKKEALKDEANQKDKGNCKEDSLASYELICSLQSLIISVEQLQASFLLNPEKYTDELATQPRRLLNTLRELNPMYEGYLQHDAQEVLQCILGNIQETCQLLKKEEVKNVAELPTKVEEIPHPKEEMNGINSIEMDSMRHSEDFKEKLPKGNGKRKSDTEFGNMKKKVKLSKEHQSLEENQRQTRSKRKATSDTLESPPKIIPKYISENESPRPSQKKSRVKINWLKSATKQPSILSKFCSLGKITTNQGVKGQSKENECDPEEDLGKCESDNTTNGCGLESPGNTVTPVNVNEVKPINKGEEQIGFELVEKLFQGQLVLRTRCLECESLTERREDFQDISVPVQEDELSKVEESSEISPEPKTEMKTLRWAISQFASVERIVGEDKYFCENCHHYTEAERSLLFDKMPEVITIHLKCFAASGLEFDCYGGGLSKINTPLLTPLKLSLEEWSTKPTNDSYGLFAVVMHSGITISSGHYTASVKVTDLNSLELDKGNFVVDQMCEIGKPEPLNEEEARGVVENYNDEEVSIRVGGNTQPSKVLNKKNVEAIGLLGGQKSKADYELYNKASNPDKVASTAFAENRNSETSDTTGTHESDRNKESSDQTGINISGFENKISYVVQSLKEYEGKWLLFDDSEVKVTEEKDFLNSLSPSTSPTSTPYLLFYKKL
Sequence of Bile acid receptor (Homo sapiens) (Q96RI1 whole entry, looked up): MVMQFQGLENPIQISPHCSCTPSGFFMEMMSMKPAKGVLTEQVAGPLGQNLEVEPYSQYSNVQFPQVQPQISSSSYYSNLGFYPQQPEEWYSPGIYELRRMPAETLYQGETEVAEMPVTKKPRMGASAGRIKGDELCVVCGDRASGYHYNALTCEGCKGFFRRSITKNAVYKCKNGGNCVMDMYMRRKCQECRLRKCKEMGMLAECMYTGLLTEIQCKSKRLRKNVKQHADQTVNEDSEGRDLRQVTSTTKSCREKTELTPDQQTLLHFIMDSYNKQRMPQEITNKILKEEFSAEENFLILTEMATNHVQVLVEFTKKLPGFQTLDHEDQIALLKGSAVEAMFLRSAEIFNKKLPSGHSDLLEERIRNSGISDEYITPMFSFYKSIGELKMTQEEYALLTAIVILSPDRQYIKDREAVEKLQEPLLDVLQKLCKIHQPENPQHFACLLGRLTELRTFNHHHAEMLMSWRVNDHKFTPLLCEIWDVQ
Sequence of Androgen receptor (Homo sapiens) (P10275 whole entry, looked up): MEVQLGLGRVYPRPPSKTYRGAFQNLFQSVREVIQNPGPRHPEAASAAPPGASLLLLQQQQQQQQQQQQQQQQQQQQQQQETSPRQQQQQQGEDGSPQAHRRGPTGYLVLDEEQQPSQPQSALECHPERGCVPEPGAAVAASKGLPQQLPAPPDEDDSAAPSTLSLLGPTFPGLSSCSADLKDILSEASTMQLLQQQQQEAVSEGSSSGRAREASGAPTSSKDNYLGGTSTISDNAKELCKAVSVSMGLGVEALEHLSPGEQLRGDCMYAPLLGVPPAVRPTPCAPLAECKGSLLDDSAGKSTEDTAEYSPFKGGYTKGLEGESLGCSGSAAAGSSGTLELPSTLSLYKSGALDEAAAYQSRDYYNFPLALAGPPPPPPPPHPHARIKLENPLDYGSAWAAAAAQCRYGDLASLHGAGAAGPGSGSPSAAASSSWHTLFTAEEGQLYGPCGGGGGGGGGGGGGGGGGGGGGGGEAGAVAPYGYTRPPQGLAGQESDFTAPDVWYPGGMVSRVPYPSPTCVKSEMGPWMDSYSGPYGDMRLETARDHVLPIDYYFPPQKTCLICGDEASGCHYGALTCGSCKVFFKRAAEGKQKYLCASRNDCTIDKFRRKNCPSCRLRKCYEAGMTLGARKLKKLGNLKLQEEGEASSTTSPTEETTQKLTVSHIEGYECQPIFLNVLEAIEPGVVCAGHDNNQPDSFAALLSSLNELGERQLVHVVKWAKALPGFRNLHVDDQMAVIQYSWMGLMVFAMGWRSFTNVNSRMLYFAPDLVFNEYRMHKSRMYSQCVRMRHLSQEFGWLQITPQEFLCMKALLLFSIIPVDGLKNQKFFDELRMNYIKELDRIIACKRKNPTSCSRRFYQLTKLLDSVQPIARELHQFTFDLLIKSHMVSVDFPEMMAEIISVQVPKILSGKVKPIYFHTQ
Sequence of Peroxisome proliferator-activated receptor gamma (Homo sapiens) (P37231 whole entry, looked up): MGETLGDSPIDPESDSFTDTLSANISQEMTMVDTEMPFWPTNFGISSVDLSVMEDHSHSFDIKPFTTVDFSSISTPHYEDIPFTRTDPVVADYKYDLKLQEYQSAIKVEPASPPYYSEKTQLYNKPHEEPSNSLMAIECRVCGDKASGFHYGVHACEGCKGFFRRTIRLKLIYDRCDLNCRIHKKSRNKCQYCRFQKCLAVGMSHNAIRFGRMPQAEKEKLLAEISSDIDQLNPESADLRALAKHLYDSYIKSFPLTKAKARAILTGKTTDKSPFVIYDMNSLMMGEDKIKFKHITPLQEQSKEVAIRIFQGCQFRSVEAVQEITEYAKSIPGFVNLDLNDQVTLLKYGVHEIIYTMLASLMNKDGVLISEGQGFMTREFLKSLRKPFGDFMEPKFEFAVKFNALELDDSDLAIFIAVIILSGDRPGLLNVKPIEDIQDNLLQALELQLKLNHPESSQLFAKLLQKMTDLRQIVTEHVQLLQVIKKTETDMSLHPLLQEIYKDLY

Question: Which Potency [1] does the source give for O=C(NC(=O)c1c(F)cccc1F)Nc1cc(Cl)c(OC(F)(F)C(F)C(F)(F)F)cc1Cl (centres undefined) here?
Answer: inactive

Question: What about the Potency [2] of the same compound?
Answer: inactive

Question: What about the activation [3] of the same compound?
Answer: -6.9% (inactive)

Question: And the outcome [4]?
Answer: inactive

Question: What about the Potency [5] of the same compound?
Answer: inactive

Question: And the activation [6]?
Answer: -0.875% (inactive)

Question: What about the activation [7] of the same compound?
Answer: 15.8% (inactive)

Question: And the outcome [8]?
Answer: inactive

Question: What about the Potency [9] of the same compound?
Answer: inactive

Question: And the outcome [10]?
Answer: inactive

Question: For CCCCCCCCC(=O)NCc1ccc(O)c(OC)c1, which Potency [11] is on record?
Answer: inactive

Question: What about the Potency [1] of the same compound?
Answer: inactive

Question: And the outcome [12]?
Answer: inactive

Question: And the max response [13]?
Answer: 11.4%

Question: What about the Potency [14] of the same compound?
Answer: inactive

Question: What about the outcome [8] of the same compound?
Answer: inactive

Question: What about the outcome [10] of the same compound?
Answer: inactive

Question: Which Potency [2] does the source give for CCC(=O)O[C@H]1CC[C@H]2[C@@H]3CCC4=CC(=O)CC[C@]4(C)[C@H]3CC[C@]12C here?
Answer: 2.82 µM (active)

Question: What about the Potency [3] of the same compound?
Answer: 0.0089 µM (active)

Question: What about the Potency [15] of the same compound?
Answer: 31.6 µM (active)

Question: What about the outcome [12] of the same compound?
Answer: inactive

Question: And the max response [13]?
Answer: -14.3%

Question: And the Potency [14]?
Answer: inactive

Question: Which outcome [16] does the source give for Oc1ccc2[nH]cc(CCCCN3CC=C(c4ccccc4)CC3)c2c1 here?
Answer: inactive

Question: With COCC(=O)N(c1c(C)cccc1C)C(C)C(=O)OC (centres undefined) as the compound, how does the Potency [11] read?
Answer: inactive

Question: What about the Potency [1] of the same compound?
Answer: inactive

Question: And the Potency [5]?
Answer: inactive

Question: And the activation [6]?
Answer: 3.52% (inactive)

Question: And the outcome [12]?
Answer: inactive

Question: What about the max response [13] of the same compound?
Answer: -19%

Question: And the Potency [14]?
Answer: inactive

Question: What about the outcome [8] of the same compound?
Answer: inactive

Question: What about the Potency [9] of the same compound?
Answer: inactive

Question: What about the outcome [10] of the same compound?
Answer: inactive

Question: For CN(C)C(=O)Oc1cc(OC(=O)N(C)C)cc(C(O)CNC(C)(C)C)c1 (centres undefined), which Potency [11] is on record?
Answer: inactive

Question: Which outcome [16] does the source give for C[C@@H]1C[C@@H]([C@H](O)CC2CC(=O)NC(=O)C2)C(=O)[C@@H](C)C1 here?
Answer: inactive

Question: And the Potency [5]?
Answer: inactive

Question: What about the activation [6] of the same compound?
Answer: 0.176% (inactive) and -1.82% (inactive) and 1.78% (inactive)

Question: What about the outcome [12] of the same compound?
Answer: inactive

Question: And the max response [13]?
Answer: -115% and -59.6%

Question: What about the Potency [14] of the same compound?
Answer: 316 nM (active) and 199 nM (active)

Question: What about the outcome [8] of the same compound?
Answer: inactive

Question: Which Potency [11] does the source give for C[C@H](N)[C@H](O)c1ccc(O)c(O)c1 here?
Answer: inactive

Question: For CCN(Cc1ccc(Cl)nc1)/C(=C/[N+](=O)[O-])NC, which Potency [11] is on record?
Answer: inactive

Question: Which Potency [1] does the source give for Oc1ccc(Cl)cc1Cc1cc(Cl)ccc1O here?
Answer: 44.7 µM [inconclusive] (active)

Question: And the outcome [4]?
Answer: inactive

Question: What about the Potency [5] of the same compound?
Answer: 7.94 µM (active)

Question: What about the activation [6] of the same compound?
Answer: 1.29% (inactive)

Question: What about the outcome [12] of the same compound?
Answer: inactive

Question: What about the Potency [9] of the same compound?
Answer: 35.5 µM (active)

Question: For N#Cc1nn(-c2c(Cl)cc(C(F)(F)F)cc2Cl)c(N)c1S(=O)C(F)(F)F (centres undefined), which Potency [11] is on record?
Answer: inactive

Question: And the Potency [2]?
Answer: inactive

Question: And the activation [6]?
Answer: 6.05% (inactive)

Question: And the activation [7]?
Answer: -6.58% (inactive)

Question: For CCC1(CC)C(=O)NC(=O)NC1=O, which Potency [11] is on record?
Answer: inactive

Question: With CN1C[C@@H](NS(=O)(=O)N(C)C)C[C@@H]2c3cccc4c3c(cn4C)C[C@H]21 as the compound, how does the Potency [11] read?
Answer: inactive

Question: Which Potency [11] does the source give for COP(=O)(OC)C(O)C(Cl)(Cl)Cl (centres undefined) here?
Answer: inactive

Question: What about the activation [7] of the same compound?
Answer: 3.67% (inactive)

Question: What about the outcome [12] of the same compound?
Answer: inactive

Question: Which results are given for O=c1n(Cl)c(=O)n(Cl)c(=O)n1Cl?
Answer: Potency [11]: inactive; Potency [1]: inactive; activation [7]: 0.274% (inactive); Potency [15]: inactive; outcome [12]: inactive; outcome [8]: inactive; Potency [9]: inactive; outcome [10]: inactive

Question: Which Potency [11] does the source give for Clc1ccc(C(OCCN2CCCCC2)c2ccccc2)cc1 (centres undefined) here?
Answer: inactive

Question: Which Potency [11] does the source give for C[C@]12Cc3nonc3C[C@@H]1CC[C@@H]1[C@@H]2CC[C@@]2(C)[C@H]1CC[C@]2(C)O here?
Answer: inactive

Question: What does the source list for CN(C)C(=S)SSC(=S)N(C)C?
Answer: Potency [11]: inactive; Potency [1]: inactive; Potency [2]: inactive; activation [6]: 3.15% (inactive); activation [7]: 0.667% (inactive) and -2.28% (inactive); Potency [15]: inactive; outcome [12]: inactive; max response [13]: 11.3%; Potency [14]: inactive

Question: Which Potency [11] does the source give for c1ccc2nc(N3CCNCC3)ccc2c1 here?
Answer: inactive

Question: And the outcome [16]?
Answer: inactive

Question: Which outcome [16] does the source give for CN1[C@@H]2CC[C@H]1CC(OC(=O)c1cc(Cl)cc(Cl)c1)C2 (some centres undefined) here?
Answer: inactive

Question: Which results are given for Oc1c(Br)cc(Br)cc1Br?
Answer: Potency [11]: inactive; Potency [1]: inactive; Potency [2]: inactive; outcome [12]: inactive; max response [13]: 18.5%; Potency [14]: inactive; outcome [8]: inactive; Potency [9]: inactive

Question: For O=C(CCl)c1ccc(Cl)cc1Cl, which Potency [2] is on record?
Answer: inactive

Question: And the activation [7]?
Answer: -10.9% (inactive)

Question: And the Potency [15]?
Answer: 14.1 µM (active)

Question: For CCOP(=S)(OCC)O/N=C(\C#N)c1ccccc1, which activation [7] is on record?
Answer: -3.68% (inactive)

Question: What about the Potency [15] of the same compound?
Answer: inactive
